# Data published in PubChem BioAssay (Tox21).
# Results filed as inconclusive are left out. A number with no mark means an inactive call. Active and inactive are the calls of the source. Calls follow the shape of the dose curve; as a rule, active = well fitted activation curve with a large enough effect in the repeat runs; inconclusive = weak or mixed curves; inactive = no such curve, though single readings can be large or run the other way.
# Target: Aryl hydrocarbon receptor (Homo sapiens) (UniProt P35869)
# Sequence (P35869 whole entry, looked up): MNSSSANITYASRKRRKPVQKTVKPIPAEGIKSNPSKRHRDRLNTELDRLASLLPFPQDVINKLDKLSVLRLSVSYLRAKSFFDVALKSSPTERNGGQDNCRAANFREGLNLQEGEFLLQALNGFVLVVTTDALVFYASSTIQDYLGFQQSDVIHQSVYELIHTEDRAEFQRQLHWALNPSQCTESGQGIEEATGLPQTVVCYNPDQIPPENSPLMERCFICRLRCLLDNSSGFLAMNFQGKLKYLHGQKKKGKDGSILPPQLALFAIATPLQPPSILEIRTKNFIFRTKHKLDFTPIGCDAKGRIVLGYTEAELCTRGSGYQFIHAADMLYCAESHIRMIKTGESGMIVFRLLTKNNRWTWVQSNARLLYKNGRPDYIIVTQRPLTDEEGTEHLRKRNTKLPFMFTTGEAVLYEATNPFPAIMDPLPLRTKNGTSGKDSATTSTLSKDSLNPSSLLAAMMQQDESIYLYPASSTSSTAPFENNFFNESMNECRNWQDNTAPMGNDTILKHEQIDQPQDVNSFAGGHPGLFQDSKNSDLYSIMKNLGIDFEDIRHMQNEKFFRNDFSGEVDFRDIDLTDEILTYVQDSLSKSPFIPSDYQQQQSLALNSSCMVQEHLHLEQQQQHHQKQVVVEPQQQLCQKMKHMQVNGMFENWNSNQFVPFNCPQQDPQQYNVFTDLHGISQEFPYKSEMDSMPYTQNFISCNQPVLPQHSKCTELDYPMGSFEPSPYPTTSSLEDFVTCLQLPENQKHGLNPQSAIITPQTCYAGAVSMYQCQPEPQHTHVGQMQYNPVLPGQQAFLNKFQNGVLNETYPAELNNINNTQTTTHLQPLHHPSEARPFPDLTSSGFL
# Assay: qHTS assay to identify small molecule that activate the aryl hydrocarbon receptor (AhR) signaling pathway (AID 743085); also: nearly all actives have a fitted effect of over 15% in size;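 as to activation: HG2L7.5c1 human HepG2 liver cells with stably integrated DRE-driven firefly reporter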
# Details: HepG2 AhR-luc (HG2L7.5c1), luciferase, 24 h; series mostly up to 70.3 µM; activation: at the top concentration
# Excerpt: U.S. Tox21 Program National Center for Advancing Translational Sciences [NCATS] NIH Chemical Genomics Center [NCGC] U.S. Environmental Protection Agency [EPA] National Institutes of Environmental Health Sciences [NIEHS] National Toxicology Program [NTP] U.S. Food and Drug Administration [FDA] Tox21 Assay overview: The Aryl hydrocarbon Receptor (AhR), a member of the family of basic helix-loop-helix transcription factors, is crucial to adaptive responses to environmental changes. AhR mediates cellular responses to environmental pollutants such as aromatic hydrocarbons through induction of phase I and II enzymes but also interacts with other nuclear receptor signaling pathways. A cell based HepG2-AhR-luc assay (HG2L7.5c1 cell line, developed by Dr. Michael S. Denison, University of California at Davis, was used to assess the activation of AhR. HepG2 (human hepatocellular carcinoma) cells were stably transfected with an Ah receptor-responsive firefly luciferase reporter gene plasmid containing 20 dioxin responsive elements and luciferase reporter gene. Increased luciferase activity can be used to identify the compounds that induce AhR activation.
# Tox21 Assay Protocol Summary: 4000 cells in 5 uL/well were dispensed into white wall/solid bottom 1536-well plates using a Multidrop Combi (Thermo Fisher Scientific Inc., Waltham, MA) dispenser. After the assay plates were incubated at 37C for 5 h, 23 nL of compound or DMSO vehicle was transferred to the assay plates by a pintool station (Kalypsys, San Diego, CA). The plates were incubated at 37C for 24 hr. After 1 ul/well of CellTiter-Fluor reagent (Promega, Madison, WI) was added into the assay plates using a Flying Reagent Dispenser (FRD) (Aurora Discovery, CA), the assay plates were incubated at 37C for 30 min. The fluorescence intensity in the plates was measured using a ViewLux plate reader (PerkinElmer, Shelton, CT), followed by the addition of 4 uL of ONE-Glo Luciferase Assay reagent (Promega) using an FRD (Aurora Discovery). After the assay plates were incubated at room temperature for 30 min, luminescence intensity was measured using a ViewLux plate reader (Perkin Elmer).
# % is scaled to controls: 0 for no effect and ±100 for the full control effect; potency is read from the fitted curve at half-maximal effect.
Compound,activation,Potency
CC(C)=CCC/C(C)=C/C#N,-0.513% [at 95 µM],
O=C(O)c1cc(C(=O)O)cc(C(=O)O)c1,0.0565% [at 95 µM],
CCOc1ccccc1OCC,-0.542%,
CCCCCCCCCCCCCCCCCCO,-0.264%,
Cc1ccc(C(=O)c2ccccc2)cc1,6.57%,
CO[Si](C)(OC)c1ccccc1,-0.407%,
Cc1ncc(COP(=O)(O)O)c(C=O)c1O,0.0143%,
c1ccc2sc(SN3CCOCC3)nc2c1,,23.7 µM (active)
CC(C)C1CCC(O)CC1 (stereo not given),-0.92%,
CC1=NS(=O)(=O)c2cc(Cl)ccc2N1,-0.489%,
O=C1c2ccccc2C(=O)c2cc(O)ccc21,,61.2 µM (active)
CCCOC(=O)CC,-0.683%,
O=C(O)CNC(=O)c1ccc(CO)o1,4.06%,
CC[N+](C)(CC)CCOC(=O)C1c2ccccc2Oc2ccccc21,-1.54%,
O=C(O)CC(C(=O)O)S(=O)(=O)O (stereo not given),0.548%,
Nc1ccn([C@@H]2O[C@H](CO)[C@@H](O)C2(F)F)c(=O)n1,-1.7%,
CN(C)CCCN(C)CCCN(C)C,-0.345%,
CC(C)(N)C#N,3.55% [at 95 µM],
CCOC(=O)CCC(=O)OCC,-1.21%,
O=C(c1ccccc1O)c1ccccc1O,7.4%,

Compound,activation,Potency
CC[C@H]1OC(=O)[C@H](C)[C@@H](O[C@H]2C[C@@](C)(OC)[C@@H](O)[C@H](C)O2)[C@H](C)[C@@H](O[C@@H]2O[C@H](C)C[C@H](N(C)C)[C@H]2O)[C@](C)(OC)C[C@@H](C)C(=O)[C@H](C)[C@@H](O)[C@]1(C)O,,inactive
O=C(O)CCSCCC(=O)O,-0.255%,
CC(C)(CCC(=O)O)C(=O)O,-2.2% [at 95 µM],
CC1(C)OC[C@@H](COC(=O)CCc2ccc(OC[C@@H](O)CNCCNC(=O)N3CCOCC3)cc2)O1,,inactive
NO,0.377% [at 95 µM],
O=C(O)Cc1csc(-c2ccc(Cl)cc2)n1,0.555%,
CCCCCCCCN1CCCC1=O,-0.2%,
CNCCO,-0.0489%,
CC(=O)N[C@H]1[C@H]([C@H](O)[C@H](O)CO)OC(C(=O)O)=C[C@@H]1N=C(N)N,3.12%,
CN1[C@@H]2CC[C@H]1CC(OC(=O)C(O)c1ccccc1)C2 (stereo not given in full),,inactive
CCCc1ncc(C[n+]2ccccc2C)c(N)n1,-1.27% [at 32.5 µM],
Cc1c(N)c(=O)n(-c2ccccc2)n1C,2.68% [at 32.5 µM],
Nc1ccncc1N,,2.66 µM (active)
CC1OC1C1CCC2(C)OC2C1 (stereo not given),-0.291%,
O=S(=O)(O)c1cccc(S(=O)(=O)O)c1,2.24%,
CCCCN(CCC(=O)OCC)C(C)=O,-0.543%,
CO[C@@]1(NC(=O)C(C(=O)O)c2ccc(O)cc2)C(=O)N2C(C(=O)O)=C(CSc3nnnn3C)CO[C@@H]21 (stereo not given in full),-0.129% [at 32.5 µM],
CC(=O)O[C@@]12CO[C@@H]1C[C@H](O)[C@@]1(C)C(=O)[C@H](O)C3=C(C)[C@@H](OC(=O)[C@H](O)[C@@H](NC(=O)OC(C)(C)C)c4ccccc4)C[C@@](O)([C@@H](OC(=O)c4ccccc4)[C@H]21)C3(C)C,,inactive
CCCCCC(C)N (stereo not given),-2.09%,
CC/C=C\CCOC(C)OCC (stereo not given),-0.14%,
